Screens (PubChem BioAssay)
PD-1 reversal – reversal of PD-1 mediated T-cell inhibition | 29,000 tested, under 10 active | activation, % (no concentration beside the values) | AID 2316 | primary human CD4 T cells, PD-L1 beads, CellTiter-Glo 96 h; call rule not given here;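 note: 0% = median vehicle wells and 100% = positive control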
NOMO-1 viab – STK33 inhibitor candidate reducing NOMO-1 cell viability | NOMO-1 AML viability, CellTiter-Glo luminescence, 72 h | AID 2330 | 37,000 compounds, 7.5% hits | inhibition, % (no concentration beside the values); in the data active = inhibition above about 80%
MITF inhib – inhibitors of MITF | TRPM1 promoter luciferase, luminescence, 24 h | AID 2240 | inhibition, % (no concentration beside the values) | 37,000 compounds, 0.28% hits; in the data active = inhibition above about 85%;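 note: human melanocyte line stably carrying TRPM1 promoter luciferase reporter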
Hedgehog inh – Sonic Hedgehog pathway inhibition; Shh-LIGHT2 Gli-luciferase reporter, 30 h; inhibition, % (no concentration beside the values); 22,000 compounds, 2.1% hits;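 active = mean inhibition across valid replicates above about 65%, limit read from the data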;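 note: pathway switched on by Shh-conditioned medium diluted 1 in 25 in low serum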
* marks the source's active call; other numbers are inactive results; ? = inconclusive; · = no result shown. The list is not random: actives were taken first. Their share in the collection is about 7.9%.

SMILES | PD-1 reversal | NOMO-1 viab | MITF inhib | Hedgehog inh
CCOC(=O)C1CCCCN1Cc1ccco1 (stereo unspecified) | · | 30 | 9 | ·
CC(C)c1ccccc1OCC(=O)Nc1ccccc1C(N)=O | -7 | 73 | 36 | ·
FC(F)(F)C1(C(F)(F)F)N=C(c2ccccc2)OC(N2CCCCC2)=N1 | 1 | 51 | 2 | 1
C[C@H](CO)N1C[C@H](C)[C@H](CN(C)Cc2ccc(Cl)c(Cl)c2)Oc2ccc(NS(=O)(=O)c3ccc(Cl)cc3)cc2C1=O | -1 | 60 | 24 | 19
N#Cc1ccc(-c2ccc(OC(=O)CS(=O)c3ccc(C(F)(F)F)cc3[N+](=O)[O-])cc2)cc1 (stereo unspecified) | -11 | 129* | -8 | ·
C[C@@H]1CCCCO[C@H](CN(C)Cc2ccc(C(F)(F)F)cc2)[C@@H](C)CN([C@H](C)CO)C(=O)c2cc(NC(=O)C3CCCCC3)ccc2O1 | -5 | 72 | 20 | 66*
C[C@@H]1CN([C@H](C)CO)C(=O)c2cc(NC(=O)Cc3ccccc3)ccc2O[C@H]1CN(C)Cc1ccncc1 | 0 | 11 | 4 | ·
C[C@@H]1CN([C@@H](C)CO)C(=O)c2cc(NS(=O)(=O)c3ccc(Cl)cc3)ccc2O[C@@H]1CN(C)Cc1ccc(Cl)c(Cl)c1 | -1 | 116* | 49 | -7
CC1(C)CC(=O)C2=C(C1)NC(SCC(=O)Nc1ccccc1)=C(C#N)C2c1ccco1 (stereo unspecified) | -3 | 44 | -22 | ·
O=C(Nc1ccccc1)Nc1ccc2nnsc2c1 | 1 | 83* | -20 | -63
C[C@@H]1CN([C@@H](C)CO)C(=O)Cc2cc(NC(=O)C3CCCCC3)ccc2O[C@@H]1CN(C)Cc1ccc(Cl)c(Cl)c1 | · | 123* | 37 | ·
O=C(CSc1nnnn1-c1ccccc1Cl)Nc1ccc(Br)cc1 | 1 | -7 | 10 | ·
O=C(NCc1nc2ccccc2[nH]1)c1c(F)c(F)c(F)c(F)c1F | -7 | 20 | 22 | ·
Cc1ccc(S(=O)(=O)Nc2ccc3c(c2)C(=O)N([C@H](C)CO)C[C@H](C)[C@H](CN(C)C(=O)Nc2cccc4ccccc24)OCCCC[C@@H](C)O3)cc1 | -1 | 111* | 11 | -9
COc1cccc(C(=O)NC(c2ccc(C)cc2)c2cc(Cl)c3cccnc3c2O)c1 (stereo unspecified) | -14 | 121* | 63 | ·
C[C@@H]1O[C@@H](O[C@H]2[C@H](O)[C@@H](O)[C@H](OC[C@H]3O[C@@H](OC(=O)[C@]45CCC(C)(C)CC4C4=CCC6[C@@]7(C)CC[C@H](O)C(C)(C)C7CC[C@@]6(C)[C@]4(C)CC5)[C@H](O)[C@@H](O)[C@@H]3O)O[C@@H]2CO)[C@H](O)[C@H](O)[C@H]1O (stereo partly specified) | -10 | 122* | 45 | 76*
C[C@@H]1CN([C@@H](C)CO)C(=O)c2cccc(NC(=O)C3CCCCC3)c2O[C@H]1CN(C)Cc1ccc(C(F)(F)F)cc1 | -2 | 105* | 22 | 26
COc1ccc(CC(=O)Nc2cccc(-c3nnc(-c4ccc(C)cc4)o3)c2)cc1OC | 1 | 122* | 101* | ·
CN1C(=O)C(c2c[nH]c3ccccc23)=C(c2c[nH]c3ccccc23)C1=O | -2 | 19 | 29 | 32
Cc1nnc(SCC(=O)n2c3c(c4ccccc42)CC(C)CC3)s1 (stereo unspecified) | 1 | 22 | -28 | ·
C/C1=C/CCC2=CC(OC2=O)C(C)(C)/C=C/C1=O (stereo unspecified) | -9 | 119* | 74 | -43
C[C@H](CO)N1C[C@H](C)[C@H](CN(C)S(=O)(=O)c2ccccc2)Oc2ccc(NC(=O)Nc3ccc4c(c3)OCO4)cc2CC1=O | 0 | 126* | 17 | -4
COC(=O)Nc1scc(-c2ccccc2)c1C(=O)NCc1ccco1 | 0 | 29 | -27 | ·
C[C@@H]1CN([C@H](C)CO)C(=O)c2cccc(NS(=O)(=O)c3ccc(Cl)cc3)c2O[C@@H]1CN(C)Cc1ccc(C(=O)Nc2ccccc2N)cc1 | -3 | 126* | 0 | ·
CCN1C(=O)C(=Cc2c(O)n(CC)c(=O)n(CC)c2=O)C(=O)N(CC)C1=O | -1 | 0 | -11 | 27
SMILES | PD-1 reversal | NOMO-1 viab | MITF inhib | Hedgehog inh
Cc1ccc(OCC(O)Cn2cnc3ccccc32)cc1 (stereo unspecified) | 1 | 32 | -41 | ·
COc1ccc2c(c1)CCC1C2CCC2(C)C1C[C@@H](O)C2O (stereo partly specified) | · | 4 | -24 | 19
C[C@H](CO)N1C[C@H](C)[C@H](CN(C)Cc2ccc(-c3ccccc3)cc2)Oc2ccc(NS(=O)(=O)c3ccc(Cl)cc3)cc2C1=O | 0 | 114* | 14 | 29
C[C@@H]1CN([C@H](C)CO)C(=O)Cc2cc(NS(=O)(=O)c3cccs3)ccc2O[C@H]1CN(C)Cc1ccccc1 | · | 20 | 0 | 0
Cn1c(=O)c2c(nc(NCC(O)c3ccccc3)n2Cc2ccc(F)cc2)n(C)c1=O (stereo unspecified) | -7 | 95* | 41 | ·
COc1ccc(NC(=O)Nc2ccc3c(c2)C(=O)N([C@H](C)CO)C[C@@H](C)[C@H](CN(C)Cc2ccc(-c4ccccc4)cc2)O3)cc1 | -3 | 119* | 1 | 27
CC(=O)N[N+]1=C(N)c2ccccc2C1 | -1 | -4 | -1 | -38
Fc1ccc(C=Nc2ccc3ccccc3c2)cc1 | -1 | 17 | 7 | -32
CCn1c(Sc2ncnc3c2sc2nc(C)cc(C)c23)nnc1-c1cccs1 | -1 | 104* | -10 | ·
COC(=O)Nc1nc2ccc(S(=O)c3ccccc3)cc2[nH]1 (stereo unspecified) | · | 102* | 27 | -62
C[C@@H]1CCCCO[C@@H](CN(C)Cc2ccc(C(=O)Nc3ccccc3N)cc2)[C@@H](C)CN([C@H](C)CO)C(=O)c2cc(NC(=O)Nc3ccccc3)ccc2O1 | 1 | ? | -7 | ·
C[C@@H]1CN([C@H](C)CO)C(=O)c2cc(NC(=O)CCC(F)(F)F)ccc2O[C@H]1CN(C)Cc1ccc(C(=O)Nc2ccccc2N)cc1 | -1 | 45 | -2 | ·
CS(=O)(=O)N(CC(=O)Nc1ccc(I)cc1)c1ccc(Cl)c(Cl)c1 | -7 | 90* | ? | ·
C[C@@H]1CN([C@H](C)CO)C(=O)Cc2cc(NC(=O)NC3CCCCC3)ccc2O[C@H]1CN(C)Cc1ccncc1 | 2 | 6 | 8 | 9
